40 compounds from PubChem BioAssay (NCI) can be followed below.

Molecules are shown by their SMILES. About 83,000 compounds went through this panel and 20% of them were active in at least one assay; those are over-represented in the sample as a whole.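 96-well plates, one dose, 48 hours. Percent growth reported; active if below 10.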 Values without a mark were called inactive. Calls of active or inactive are those of the source.

The subject of the experiment is A498 renal. The experiment is described as follows: NCI-60 one-dose screen, 48 h (100 = growth as untreated, 0 = no growth, -100 = all killed). As to conditions: 10 µM unless noted. The procedure: Growth inhibition of the A498 human tumor cell line is measured as a screen for anti-cancer activity. Cells are grown in 96 well plates and exposed to the test compound for 48 hours. Compounds are tested at a single concentration, which is 10^-5 M for most compounds. The reported endpoint is percent growth (GI% or GIPRCNT), where numbers from 0 - 100% represent growth inhibition, and numbers from -100% - 0 represent cell death. For example, a value of 40 represents 60% growth inhibition. A value of 0 means no net growth occurred over the course of the experiment. A value of -40 indicates 40% of cells at the beginning of the experiment died by the end of the experiment. A value of -100 means all cells are dead at the end of the experiment.
NCI-60 Human Tumor Cell Lines Screen was performed using the standard one-dose NCI protocol, which is described in more detail at https://dtp.cancer.gov/discovery_development/nci-60/default.htm.
Compounds with GIPRCNT values below 10 were considered active. Activity score was based on GIPRCNT using the following formula: […]
Score is 0 for GIPRCNT values of 100 or above, 50 for GIPRCNT values of 0, and 100 for GIPRCNT values of -100.
Take `O=C1/C(=C/c2ccccc2O)C(=S)SN1Cc1ccco1`: the growth was 95.2%.

Consider `CC(C)N(Cc1ccccc1)c1c(S)ssc1=S`, for which the growth is -7.36% (active).

On to `COc1ccc2c(c1)CC/C(=C\c1ccc(OCC(=O)Nc3nc4ccccc4s3)cc1)C2=O`, for which the growth was 117%.

On to `CCCCCCCCCCN1CCC(N2CCCCC2)CC1`, for which the growth was 74.2%.

Regarding `O=c1c2c(=NCCCN3CCCC3)cc3c(=O)n(CCCN4CCCC4)c(=O)c4c(NCCCN5CCCC5)cc(c(O)n1CCCN1CCCC1)c2c4-3`, the growth was -67.3% (active).

In the case of `COc1cccc(C=Nc2cc(C(C)C)c(O)cc2C)c1O`, the growth was 75.7%.

Regarding `COc1cc(C2CC(C3C(=O)N(C)C(=O)N(C)C3=O)=NN2C=O)cc(OC)c1OC` (stereo not given), the growth was 95.1%.

For the compound `Nc1ccc2c(c1)C(=O)c1cc(Cl)c(Cl)cc1-2`, the growth is 76.5%.

`NC(=O)c1cc(Cl)ccc1NC(=O)c1ccccc1-c1ccccc1`: the growth is 27.5%.

`O=C(C(=O)N1CCOCC1)c1cn(CCCn2cc(C(=O)C(=O)N3CCOCC3)c3ccccc32)c2ccccc12`: the growth was 134%.

For `Cc1cc2ccccn2c1C(=O)c1ccc(C(=O)c2ccccc2)cc1`, the growth was 90.5%.

As for `COc1cccc2c1C(=O)c1c(O)c3c(c(O)c1C2=O)C[C@@](O)(C(C)=O)C[C@@H]3O[C@H]1C[C@H](N)[C@H](O)[C@H](C)O1`, the growth is -72.7% (active).

As for `O=C(/C=C/c1cccc(O)c1)c1cccc(-n2cc(-c3ccccc3)[nH]c2=O)c1`, the growth is 90.6%.

As to `COc1cc(C(=O)c2cc3c(cc2C)OCO3)cc(OC)c1OC`, the growth was -2.13% (active).

In the case of `COC(=O)[C@H](Cc1cnc[nH]1)NC(=O)[C@@H](NC(=O)Nc1cc(C(F)(F)F)cc(C(F)(F)F)c1)C(C)C`, the growth is -87.8% [100 µM] (active).

For the compound `O=C(/C=C/c1ccc([N+](=O)[O-])cc1)c1ccc2c3c(cccc13)CC2`, the growth was -63.2% (active).

For the compound `COc1cnc2c(c1)C(=O)c1c-2n(CCCNC(C)C)c(=O)c2cc(F)ccc12`, the growth is -89% (active).

On to `Cn1c(N2N=C(c3ccc(Cl)cc3)CC2c2ccccc2)nc(-c2ccccc2)c(C#N)c1=O` (stereo not given), for which the growth was 79.6%.

`O=C(c1ccc(N2CCOCC2)cc1[N+](=O)[O-])N1CCOCC1`: the growth is 104%.

Turning to `CCOC(=O)Nc1ccc2c3c(cccc13)-c1ccccc1-2`, the growth was 76.2%.

On to `Nc1ccn(C2O[C@H](CO)[C@@H](O)[C@@H]2O)c(=O)n1` (stereo not given in full), for which the growth is 66.8%.

`Cc1cnc2nc(-c3ccc(N(C)C)cc3)cn2c1`: the growth was 107%.

On to `CCOC(=O)N1CCC(N=C2CSc3nnc(-c4cc(C(F)(F)F)cc(C(F)(F)F)c4)n3N2)CC1`, for which the growth is 22.4%.

Regarding `c1cc[n+](Cc2ccnc3ccccc23)cc1`, the growth was 109%.

In the case of `NC(=N\N=C/Cc1ccccc1)/C(N)=N\N=C\Cc1ccccc1`, the growth is 90.1%.

Regarding `O=C1Nc2ccc(Cl)cc2[C@@](C#CC2CC2)(C(F)(F)F)O1`, the growth is 106%.

`C[C@]12CC[C@H](O)CC1=CC[C@@H]1[C@@H]2CC[C@]2(C)C(c3cccnc3)=CC[C@@H]12`: the growth was 64.4%.

Regarding `CCN(CC)CCOCC[C@H]1CC[C@H]2[C@@H]3[C@H](C)Cc4cc(OS(N)(=O)=O)ccc4[C@H]3CC[C@]12C`, the growth is -91.6% (active).

Turning to `O=c1oc2c(cc1-c1ccc([N+](=O)[O-])cc1)C(O)Oc1ccccc1-2` (stereo not given), the growth is 84.8%.

`Cc1ncc(C(=O)Nc2ccc(CN3CCN(C)CC3)c(C(F)(F)F)c2)cc1C#Cc1cncc2ncccc12`: the growth was -4.12% (active).

Consider `COc1cc(/C=C/C(=O)C(C(=O)/C=C/c2ccc(OC(=O)CCNC34CC5CC(CC(C5)C3)C4)c(OC)c2)C(=O)CCNC23CC4CC(CC(C4)C2)C3)ccc1OC(=O)CCNC12CC3CC(CC(C3)C1)C2` (stereo not given), for which the growth is 59.3%.

Take `COC(=O)[C@H](Cc1cn(C)cn1)NC(=O)[C@@H](NC(=O)Nc1cc(C(F)(F)F)cc(C(F)(F)F)c1)C(C)C`: the growth was -89.4% [100 µM] (active).

Regarding `C(=C1c2ccccc2-c2ccccc21)c1ccncc1`, the growth is 62%.

With `COc1cc(/C=C/c2cc(/C=C/c3ccc(O)c(OC)c3)n(C(=O)c3ccc(Cl)cc3)n2)ccc1O`, the growth was 7.49% (active).

`Nc1nc2c(nnn2Cc2ccc(Cl)c(Cl)c2)c(=O)[nH]1`: the growth was 85.5%.

As to `O=C1Nc2ccc(C(=O)O)c(O)c2C1=O`, the growth is 102%.

On to `c1ccc(-c2oc(-c3ccccc3)c3ccccc23)cc1`, for which the growth is 98.9%.

On to `CN(C)CCC(=O)Nc1ccc(-n2cc(-c3cccc(NC(=S)Nc4cccc(-c5cn(-c6ccc(NC(=O)CCN(C)C)cc6)nn5)c4)c3)nn2)cc1`, for which the growth was 108%.

For the compound `O=c1c2ccccc2c2nccn2c2cc(Cl)ccc12`, the growth was 77.9%.

In the case of `O=C(N/N=C/c1cccc([N+](=O)[O-])c1)c1ccc(Br)o1`, the growth is 129%.
